The structures appear in SMILES notation. ± gives the standard deviation.

What all share (conditions): modulator concentration 10 µM
Assay [1] has as its system RAW-Dual (murine macrophage reporter line). Kind of assay: NF-kB reporter (SEAP) activity fold change vs agonist alone; higher = enhanced NF-kB activity. In a few lines: (§1)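 In 384-well plates holding 50 000 RAW-Dual murine macrophage reporter cells per well, compound at 10 μM final was pre-incubated for 1 hour at 37 °C, after which a PRR agonist was added overnight. Supernatant SEAP read with QUANTI-Blue at 620 nm absorbance reported NF-κB, and Lucia luciferase read with QUANTI-Luc luminescence reported IRF. Fold change values come from dividing each reporter signal by the mean of agonist-only control wells on the same plate, averaged over replicate plates with propagated errors.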

Assay [2] shares this test system. Kind of assay: IRF reporter (Lucia luciferase) activity fold change vs agonist alone; higher = enhanced IRF activity. In a few lines:
as §1

The test system is the same in assay [3]. Kind of assay: viability score (confluency relative to resting cells, overnight) (fraction); higher = more viable, active = viable (0.7 or more). In short, it runs like this: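 Compound was added at a final 10 μM to RAW-Dual macrophages in 384-well plates and left overnight. Confluency was imaged with IncuCyte, and two masks were generated in IncuCyte software over all imaged wells. Each viability score is confluency relative to resting cells, and a compound met the cutoff only when both masks were above 70% of resting cells.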

Where [4] appears, read: agonist: CpG ODN 1826 0.5 ug/mL.

On to `CCN(CC)CCOC(=O)C(c1ccccc1)C1CCCCC1.Cl` (configuration not stated), for which the figures for the NF-kB reporter in assay [1] (setting [4]), in assay [1] (agonist: LPS 0.1 ug/mL) and in assay [1] (agonist: MPLA […]) were 1.04 ± 0.08, 0.861 ± 0.076 and 0.878 ± 0.082, respectively. Also, the IRF reporter in assay [2] (agonist: 3'3'-cGAMP 10 ug/mL) is 1.07 ± 0.033; in assay [2] (agonist: LPS 0.1 ug/mL) it was 1.31 ± 0.13; in assay [2] (agonist: MPLA […]) it was 1.52 ± 0.18. For the same molecule, the viability score in assay [3] is 0.948 (active).
Regarding `NC(CO)(CO)CO`, the NF-kB reporter in assay [1] (setting [4]) amounted to 1.16 ± 0.24; in assay [1] (agonist: LPS 0.1 ug/mL) it was 1.1 ± 0.22; in assay [1] (agonist: MPLA […]), 1.01 ± 0.11. In addition, the IRF reporter turned out to be 0.964 ± 0.11 in assay [2] (agonist: 3'3'-cGAMP 10 ug/mL), 1.19 ± 0.12 in assay [2] (agonist: LPS 0.1 ug/mL) and 0.966 ± 0.15 in assay [2] (agonist: MPLA […]). Moreover, the viability score in assay [3] is 1 (active).
As for `CCC(=O)Nc1cccc(NC(=O)c2ccc(F)cc2)c1`, the NF-kB reporter in assay [1] (setting [4]) is 0.852 ± 0.066; in assay [1] (agonist: LPS 0.1 ug/mL), 0.906 ± 0.12; in assay [1] (agonist: MPLA […]) it was 0.977 ± 0.092. In addition, the IRF reporter was 0.99 ± 0.05 in assay [2] (agonist: 3'3'-cGAMP 10 ug/mL), 1.32 ± 0.092 in assay [2] (agonist: LPS 0.1 ug/mL) and 1.39 ± 0.17 in assay [2] (agonist: MPLA […]). Moreover, the viability score in assay [3] was 0.997 (active).
Turning to `Br.O=S(=O)(c1ccc(-c2csc(Nc3cccc4ccccc34)n2)cc1)N1CCOCC1`, the results for the NF-kB reporter in assay [1] (setting [4]), in assay [1] (agonist: LPS 0.1 ug/mL) and in assay [1] (agonist: MPLA […]) were 0.907 ± 0.077, 1.01 ± 0.089 and 1 ± 0.061, respectively. For the same molecule, the IRF reporter in assay [2] (agonist: 3'3'-cGAMP 10 ug/mL) worked out at 0.769 ± 0.053; in assay [2] (agonist: LPS 0.1 ug/mL), 1.25 ± 0.08; in assay [2] (agonist: MPLA […]), 1.12 ± 0.32. The viability score in assay [3] was 1 (active).
Take `COc1ccc(CC(C)N2CCN(c3cccc(C)c3C)CC2)cc1OC` (configuration not stated): the NF-kB reporter in assay [1] (setting [4]) stood at 0.765 ± 0.064; in assay [1] (agonist: LPS 0.1 ug/mL) it was 0.974 ± 0.074; in assay [1] (agonist: MPLA […]) it was 1.03 ± 0.08. The IRF reporter in assay [2] (agonist: 3'3'-cGAMP 10 ug/mL) stood at 0.787 ± 0.056; in assay [2] (agonist: LPS 0.1 ug/mL), 1.75 ± 0.22; in assay [2] (agonist: MPLA […]), 1.16 ± 0.11. Also, the viability score in assay [3] was 0.6 (inactive).
Take `CCC(=O)N(CCC(c1ccccc1OC)C1CCOC(C)(C)C1)Cc1ccc(OC)cc1` (configuration not stated): the NF-kB reporter in assay [1] (setting [4]) was 0.907 ± 0.072; in assay [1] (agonist: LPS 0.1 ug/mL) it was 0.986 ± 0.059; in assay [1] (agonist: MPLA […]), 0.938 ± 0.056. Further, the IRF reporter in assay [2] (agonist: 3'3'-cGAMP 10 ug/mL) turned out to be 1.04 ± 0.055; in assay [2] (agonist: LPS 0.1 ug/mL), 1.23 ± 0.29; in assay [2] (agonist: MPLA […]) it was 1.04 ± 0.088. Besides, the viability score in assay [3] was 1.01 (active).
Turning to `Cc1ncc(CC(=O)N2CCC(c3ccccc3F)S(=O)(=O)CC2)s1` (configuration not stated), the NF-kB reporter in assay [1] (setting [4]) came out at 0.93 ± 0.041; in assay [1] (agonist: LPS 0.1 ug/mL), 0.961 ± 0.1; in assay [1] (agonist: MPLA […]), 0.959 ± 0.053. The IRF reporter turned out to be 0.983 ± 0.074 in assay [2] (agonist: 3'3'-cGAMP 10 ug/mL), 0.985 ± 0.14 in assay [2] (agonist: LPS 0.1 ug/mL) and 0.998 ± 0.27 in assay [2] (agonist: MPLA […]). Besides, the viability score in assay [3] is 1.01 (active).
`O=C(/C=C/c1cccc(S(=O)(=O)Nc2ccccc2)c1)NO`: the NF-kB reporter in assay [1] (setting [4]) was found to be 2.21 ± 0.11; in assay [1] (agonist: LPS 0.1 ug/mL), 1.73 ± 0.14; in assay [1] (agonist: MPLA […]), 2.67 ± 0.12. Moreover, the IRF reporter came out at 0.0696 ± 0.0082 in assay [2] (agonist: 3'3'-cGAMP 10 ug/mL), 0.285 ± 0.017 in assay [2] (agonist: LPS 0.1 ug/mL) and 0.404 ± 0.12 in assay [2] (agonist: MPLA […]). In assay [3], the viability score was 0.0713 (inactive).
As for `NC[C@@H]1O[C@H](O[C@@H]2[C@@H](CO)OC(O[C@@H]3[C@@H](O)[C@H](N)C[C@H](N)[C@H]3O[C@H]3O[C@H](CN)[C@@H](O)[C@H](O)[C@H]3N)[C@@H]2O)[C@H](N)[C@@H](O)[C@@H]1O.O=S(=O)(O)O` (some centres not stated), the NF-kB reporter in assay [1] (setting [4]) was found to be 0.993 ± 0.074; in assay [1] (agonist: LPS 0.1 ug/mL) it was 1.01 ± 0.091; in assay [1] (agonist: MPLA […]), 0.983 ± 0.025. Also, the IRF reporter was 0.908 ± 0.09 in assay [2] (agonist: 3'3'-cGAMP 10 ug/mL), 1.02 ± 0.081 in assay [2] (agonist: LPS 0.1 ug/mL) and 1.11 ± 0.12 in assay [2] (agonist: MPLA […]). Further, the viability score in assay [3] was 1 (active).
On to `Br.COc1ccc2c3c1O[C@H]1C[C@@H](O)C=C[C@@]31CCN(C)C2`, for which the NF-kB reporter in assay [1] (setting [4]) amounted to 0.95 ± 0.071; in assay [1] (agonist: LPS 0.1 ug/mL), 1.03 ± 0.052; in assay [1] (agonist: MPLA […]) it was 0.947 ± 0.024. The IRF reporter worked out at 0.912 ± 0.08 in assay [2] (agonist: 3'3'-cGAMP 10 ug/mL), 0.995 ± 0.042 in assay [2] (agonist: LPS 0.1 ug/mL) and 1.11 ± 0.14 in assay [2] (agonist: MPLA […]). Also, the viability score in assay [3] was 1.01 (active).
For the molecule `O=C1CC(c2ccc(O)cc2)Oc2cc(O)cc(O)c21` (configuration not stated), the NF-kB reporter in assay [1] (setting [4]) stood at 1.31 ± 0.34; in assay [1] (agonist: LPS 0.1 ug/mL) it was 1.27 ± 0.17; in assay [1] (agonist: MPLA […]), 1.21 ± 0.077. For the same molecule, the IRF reporter in assay [2] (agonist: 3'3'-cGAMP 10 ug/mL) stood at 0.746 ± 0.031; in assay [2] (agonist: LPS 0.1 ug/mL) it was 1.09 ± 0.14; in assay [2] (agonist: MPLA […]), 1.13 ± 0.11. In addition, the viability score in assay [3] is 1 (active).
For the molecule `CC1CC(=O)C2=C(C1)OC(N)=C(C#N)C2c1ccc(F)cc1` (configuration not stated), the NF-kB reporter is 0.894 ± 0.09 in assay [1] (setting [4]), 1.01 ± 0.1 in assay [1] (agonist: LPS 0.1 ug/mL) and 0.935 ± 0.066 in assay [1] (agonist: MPLA […]). Also, the IRF reporter came to 0.874 ± 0.053 in assay [2] (agonist: 3'3'-cGAMP 10 ug/mL), 1.08 ± 0.077 in assay [2] (agonist: LPS 0.1 ug/mL) and 1.13 ± 0.2 in assay [2] (agonist: MPLA […]). In assay [3], the viability score was 0.982 (active).
As for `O=C(c1ccc(F)cc1)N(C1CCCCC1)C1CCCCC1`, the values for the NF-kB reporter in assay [1] (setting [4]), in assay [1] (agonist: LPS 0.1 ug/mL) and in assay [1] (agonist: MPLA […]) were 0.68 ± 0.053, 0.921 ± 0.067 and 1.07 ± 0.1, respectively. Further, the IRF reporter stood at 0.959 ± 0.033 in assay [2] (agonist: 3'3'-cGAMP 10 ug/mL), 1.28 ± 0.14 in assay [2] (agonist: LPS 0.1 ug/mL) and 1.4 ± 0.22 in assay [2] (agonist: MPLA […]). In addition, in assay [3], the viability score is 1.02 (active).
On to `N#Cc1c(N=Cc2ccc(O)cc2)sc2c1CCCC2`, for which the NF-kB reporter in assay [1] (setting [4]) came to 0.688 ± 0.055; in assay [1] (agonist: LPS 0.1 ug/mL) it was 0.94 ± 0.069; in assay [1] (agonist: MPLA […]) it was 0.979 ± 0.11. The IRF reporter in assay [2] (agonist: 3'3'-cGAMP 10 ug/mL) amounted to 0.713 ± 0.049; in assay [2] (agonist: LPS 0.1 ug/mL), 1.17 ± 0.22; in assay [2] (agonist: MPLA […]), 1.23 ± 0.24. Besides, the viability score in assay [3] was 0.997 (active).
Turning to `O=C(Nc1cc(C(F)(F)F)cc(C(F)(F)F)c1)c1cccc(Br)c1`, the values for the NF-kB reporter in assay [1] (setting [4]), in assay [1] (agonist: LPS 0.1 ug/mL) and in assay [1] (agonist: MPLA […]) were 1 ± 0.09, 1.02 ± 0.079 and 0.911 ± 0.074, respectively. Besides, the IRF reporter was 0.935 ± 0.028 in assay [2] (agonist: 3'3'-cGAMP 10 ug/mL), 1.55 ± 0.27 in assay [2] (agonist: LPS 0.1 ug/mL) and 1.19 ± 0.26 in assay [2] (agonist: MPLA […]). For the same molecule, the viability score in assay [3] is 1.01 (active).
Turning to `Cc1ccc(C=NN=C(c2ccccc2)c2ccccc2)o1`, the NF-kB reporter in assay [1] (setting [4]) was 0.796 ± 0.061; in assay [1] (agonist: LPS 0.1 ug/mL) it was 0.988 ± 0.076; in assay [1] (agonist: MPLA […]), 1.05 ± 0.15. Moreover, the IRF reporter in assay [2] (agonist: 3'3'-cGAMP 10 ug/mL) was found to be 0.61 ± 0.028; in assay [2] (agonist: LPS 0.1 ug/mL), 0.975 ± 0.098; in assay [2] (agonist: MPLA […]), 1.07 ± 0.2. Further, the viability score in assay [3] is 1.02 (active).

The values above are taken from the supplement of paper PMC10646978.
